# Screening data from PubChem BioAssay.
# Pf Dd2 inh = qHTS Primary assay for Inhibitors of Plasmodium falciparum Dd2 growth in vitro | P. falciparum Dd2 growth, SYBR Green, 72 h | Potency, µM (series often up to 28.9 µM), without a hit: at the highest dose activity, negative = inhibition, hits mostly inhibitors | 4.3% of 120,000 active | AID 1347417, 2020; active means well fitted inhibition curve with a large enough effect;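 further: plate controls were DMSO vehicle for no effect and reference drug for full effect; nearly all actives have a fitted effect of over 65% in size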
#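 Infected erythrocytes (Dd2, 0.3% parasitemia, 2.5% hematocrit final) are added to compound in RPMI-1640/Albumax II medium, grown 72 h at 37C in low oxygen, then lysed with saponin/Triton-X containing SYBR Green and read by fluorescence.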
# Numbers without * were called inactive; i = inactive; [ ] = remark or other dose. The full list was thinned out, with hits kept by preference. Potency means the concentration at half of the fitted maximal effect.
SMILES,Pf Dd2 inh
CN(C)CCO[C@H]1C[C@@H](O)C12CCN(C(=O)c1ccc3c(c1)OCO3)CC2,-10.8%
Cc1ccc(C(C(=O)NCc2cc(C)nn2C)N(C)C)cc1 (centres undefined),-9.3%
COc1ccc(Cl)cc1C(=O)N1CCC2(CC1)NC(=O)N(c1ccccc1)N2,-19.1%
COc1cc(Cl)c(C)cc1Nc1c2c(nc3ccccc13)CCC2,8.91µM*
O=C(c1cccc(Cl)c1)N1CCC2(CC1)CCN(Cc1cccs1)c1ccccc1O2,7.94µM*
CC1(C)C(=O)N(CCOc2ccccc2)[C@H]2CN(c3cccc(C(F)(F)F)c3)C[C@@H]2[S+]1(=O)[O-],-3.7%
COc1ccc(C(=O)N2CCC(N3C(=O)C(OC)C34CCOCC4)CC2)c(OC)c1 (centres undefined),-0.6%
Cc1ccc(CCNC(=O)c2cc3c(-c4ccccc4F)nn(C)c3s2)cc1,19.1%
FC(F)(F)c1cccc(C2=NOC3(CCN(Cc4ccccc4)CC3)C2)c1,-27.8%
COc1ccc(-c2cc(C(=O)Oc3cccc(C)c3)c3cc(C)ccc3n2)cc1,42.6%
COc1cc(Cl)c(C)cc1NC(=O)Cn1cccc1-c1nc(-c2ccc(F)cc2)no1,-17.3%
CC(C)c1nncn1C1CCN(S(=O)(=O)Cc2ccc(Cl)cc2)CC1,-25.7%
CCS(=O)(=O)N1CCC2(CC1)CC(N1CCN(C(C)=O)CC1)CCO2 (centres undefined),24.4%
Cc1n[nH]c(C)c1C(N)C(=O)N1CCCN(CCCN2CCCC2)CC1 (centres undefined),21.9%
CCC(CC)NCc1cccnc1Oc1ccccc1,12.6µM*
O=C(Cc1ccc(Cl)cc1)NCC1COc2ncncc2C(=O)N1Cc1ccccc1 (centres undefined),i
COc1nccnc1NC1CCN(C(=O)c2ccc3nc[nH]c3c2)CC1,i[5.79 µM]
CCS(=O)(=O)c1ncc(CN(C)Cc2ccc3nonc3c2)n1CCc1ccccc1,-19.1%
O=C1NCc2ccccc2CC12CCCN(Cc1ccncc1)C2 (centres undefined),-20.8%
CC(NC(=O)c1coc(COc2ccc(F)cc2Cl)n1)c1cnn(C)c1 (centres undefined),-21.1%
COCCNC(=O)C1(C)CN(Cc2ccccc2)Cc2ccc(Nc3ccccc3)nc21 (centres undefined),-0.4%[44.1 µM]
O=C(CCC1CCN(S(=O)(=O)c2ccccc2)CC1)NC1CCCCCC1,-10.6%
COCC(=O)N1CCCC(C(=O)NCc2ccc3nsnc3c2)C1 (centres undefined),-0.1%
CC(C)c1nc2c(c(-c3ccc(O)cc3)n1)CN(CC1CC1)CC2,i
O=C(NCCc1ccccc1)c1ccc2nc(CCc3ccccc3)oc2c1,49.7%
SMILES,Pf Dd2 inh
O=C1CCN(S(=O)(=O)c2ccccc2)CCCC(C(=O)NC2CC2)CCN1 (centres undefined),3.0%
Cc1cc(C)c(NC(=O)COc2ccc3c(C)cc(=O)oc3c2)c(C)c1,i
CCOC(=O)c1ccc(N2C(=O)c3n[nH]c(-c4cccs4)c3C2c2ccc(O)c(OC)c2)cc1 (centres undefined),52.7%
CCS(=O)(=O)c1ncc(N(Cc2ccccc2)Cc2ccco2)c(C(=O)Nc2ccc(C)c(C)c2)n1,5.01µM*
CCc1cccc(-n2c(=O)c3cccnc3n2CC(=O)Nc2ccccc2C(=O)OC)c1,49.2%[5.79 µM]
COc1ccc(C(=O)N2CCC3(CC2)NC(=O)N(c2ccccc2Cl)N3)cc1,-2.1%
CCN(CC)C(=O)CCc1nc(C2CCCN2C(=O)c2ccccc2)no1 (centres undefined),-14.5%
COc1cc(Cl)ccc1C(=O)NC1CCN(c2cc(C(F)(F)F)nc(C)n2)CC1,5.01µM*
O=C(c1cn(C/C=C/c2ccccc2)nn1)N1CCN(c2cccc(Cl)c2)CC1,-3.0%
CNC(=O)[C@@H]1C[C@@H](n2cc(C(C)(C)NC(=O)c3cccc(Cl)c3)nn2)CN1,1.3%
Cc1nn(CC(=O)NCc2ccccc2Cl)c(=O)c2nn(-c3ccccc3)c(C)c12,11.5%
Cc1ccc(CNC(=O)[C@H]2CN(Cc3ccccc3)C[C@H]2C(=O)O)o1,10.7%
O=C(NCc1ccc(F)cc1)c1ccc(Nc2nc3ccccc3n3nnnc23)cc1,-21.2%
Cn1ncc2c(C(=O)NCc3cccnc3)cc(-c3ccc(Cl)cc3Cl)nc21,i
CCC(=O)N1CCN(c2nc3c(s2)CC(C(=O)NCc2cccc(OC)c2)CC3)CC1 (centres undefined),-4.1%
COc1ccc(-c2ccc3c(n2)CN(Cc2ccccc2)C(=O)CO3)cc1F,-2.9%[44.1 µM]
O=C1CO[C@H]2CCN(Cc3ccncc3)CC[C@@H]2N1Cc1c[nH]c2ccccc12,-23.4%[44.1 µM]
O=C1NCCCCCCN(C(=O)CCCc2ccccc2)[C@H]2CCCC[C@@H]12,i
CCCn1c(C)cnc1C1CCN(S(=O)(=O)c2cc(OC)ccc2OC)C1 (centres undefined),3.55µM*
Cn1cnc(C(=O)N2[C@@H]3CC[C@H]2CC(NC(=O)c2ccncc2)C3)c1 (some centres undefined),22.4%
COCCN1CCCCCC(O)c2cc(C(=O)N3CCOCC3)ccc21 (centres undefined),14.3%
CCNC(=O)[C@@H]1C[C@H](NC(=O)CCc2ccccc2F)CN1C1CCCC1,i
CC(C)Cc1cc(C[C@@H]2C[C@H](NC(=O)c3ccco3)C2(C)C)no1,-32.2%[44.1 µM]
O=C1NCc2ccccc2CC12CCCCN2Cc1ccc(O)cc1 (centres undefined),-2.9%
COc1cccc(CN2CCc3c(cc(C(=O)N(C)C)n3C)C2)c1,-15.5%
SMILES,Pf Dd2 inh
CCN(CC)S(=O)(=O)c1ccc2oc(C(=O)NCc3ccccc3OC)c(C)c2c1,7.94µM*
O=C(N[C@@H]1CN(C(=O)NC2CCCCC2)CCC[C@H]1O)c1ccc(OCCN2CCOCC2)cc1,-24.9%
CCn1cc(S(=O)(=O)N2CCC(c3noc(-c4ccccc4)n3)C2)cn1 (centres undefined),46.8%[5.79 µM]
O=C(Nc1cccc(F)c1)N1CCOc2ccc(CN3CCc4ccccc4C3)cc2C1,2µM*
COc1ccc(NC(=O)CCC2CCCN(C(=O)C3=C(C)OCCO3)C2)cc1Cl (centres undefined),3.16µM*
CN1CC(=O)N(C2CCNCC2)Cc2c(NCCOc3ccccc3)ncnc21,-19.5%
CN(C)S(=O)(=O)N1CCCN(Cc2ccncc2)C(c2ccccc2)CC(=O)NCC1 (centres undefined),10µM*
COc1ccc(CN2C(=O)CO[C@H]3CN(C(C)C)C[C@H]32)cc1,i
COCCNC(=O)C(C)[C@@H]1CCc2c(C)cc(OCCOC)c(C)c2[C@@H]1O (some centres undefined),-14.7%[44.1 µM]
COc1ccc(CNC(=O)C2CCN(Cc3nc(-c4ccc(Cl)cc4)oc3C)CC2)cc1,24.4%
CN1CCCCCC(O)c2cc(C(=O)Nc3cccc(OC(F)(F)F)c3)ccc21 (centres undefined),14.1µM*
O=C1NC2(CCN(Cc3cccnc3)CC2)COc2ccccc21,-13.3%[44.1 µM]
CCOc1ccccc1CNC(=O)C1CCN(c2nnc(C)c3c(C)n(-c4ccc(C)cc4)nc23)CC1,7.08µM*
CC(C)c1ccc(C2=CC(c3cccc(Cl)c3)n3c(nc4ccccc43)N2)cc1 (centres undefined),11.2µM*
CCCNS(=O)(=O)c1ccc(NC(=O)NCCc2nccs2)cc1,-17.4%
O=C(Cn1ccn2nc(-c3ccccc3)c(CO)c2c1=O)Nc1ccc(F)cc1F,-18.3%
COc1ccccc1NC(=O)Cn1c(=O)c(-c2noc(C)n2)c2n(c1=O)CCCCC2,-15.9%
Cc1ccc(-n2ncc3c2CC(C)(C)CC3NS(=O)(=O)c2cn(C)cn2)cc1 (centres undefined),i
COc1ccc(NC(=O)CCSc2nc(-c3ccc(OC)cc3)cc(C(F)(F)F)n2)cc1,-22.4%
